# Activity calls are given as the source filed them. Unless noted, how the calls were made is not given here.
# Key:
# [1] = A549 cell viability effects, profiling panel, calcein-AM fluorescence, 48 h, basal (AID 1162); details: higher = more signal; further: test concentration not given here
# [2] = adipocyte viability effects, profiling panel, cell-based, 3T3-L1 adipocytes, calcein-AM fluorescence, 48 h, basal (AID 1163); details: 3T3-L1 adipocytes viability, higher = more signal; further: test concentration not given here
# [3] = HepG2 cell viability effects, profiling panel, calcein-AM fluorescence, 48 h, basal (AID 1164); details: higher = more signal; further: test concentration not given here
# [4] = MM1S cell viability effects, profiling panel, calcein-AM fluorescence, 48 h, basal (AID 1165); details: higher = more signal;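 further: viability of MM1S multiple myeloma cells under basal unstimulated conditions; test concentration not given here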
# [5] = basal RPMI8226 viability, no added stimulus, profiling panel, cell-based, calcein-AM fluorescence, 48 h, PK04 Diversity Set (AID 1166); details: RPMI8226 myeloma viability, higher = more signal;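 further: cells grown under basal conditions without added stimulus; test concentration not given here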
# [6] = basal HepG2 mitochondrial membrane potential changes, profiling panel, cell-based, JC-1 fluorescence, 24 h, 100 nL compound (AID 1167); details: higher = more signal; further: test concentration not given here
# [7] = basal 3T3-L1 adipocyte mitochondrial potential changes, profiling panel, cell-based, JC-1 fluorescence, 3T3-L1 adipocytes, 24 h, 100 nL compound (AID 1168); details: JC-1 mitochondrial fluorescence, higher = more signal, called active from +8 up or from −8 down; further: test concentration not given here
# [8] = basal RPMI8226 mitochondrial membrane potential changes, profiling panel, cell-based, JC-1 fluorescence, 24 h, 100 nL compound (AID 1169); details: RPMI8226 myeloma, JC-1 mitochondrial potential fluorescence, higher = more signal; further: test concentration not given here
# [9] = basal MM1S mitochondrial membrane potential changes, profiling panel, cell-based, JC-1 fluorescence, 24 h, 100 nL compound (AID 1170); details: higher = more signal; further: test concentration not given here
# [10] = A549 lung cancer cell viability effects, profiling panel, resazurin fluorescence, 24 h, PK04 Diversity Set (AID 1171); details: higher = more signal, called active from +8 up or from −8 down; further: test concentration not given here
# [11] = HepG2 liver cancer cell viability effects, profiling panel, resazurin fluorescence, 24 h, PK04 Diversity Set (AID 1172); details: higher = more signal; further: test concentration not given here
# [12] = basal S. cerevisiae growth modulation, no modifier, primary screen, OD600, strain BY4716, 24 h, basal condition (AID 1173); details: OD600, 24 h, higher = more signal, called active from +8 up or from −8 down
# [13] = MM1S myeloma cell viability, profiling panel, resazurin fluorescence, basal, 24 h, PK04 Diversity Set (AID 1174); details: higher = more signal, called active from +8 up or from −8 down;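 further: MM1S multiple myeloma cell line; test concentration not given here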
# [14] = molecular target: Dihydroorotate dehydrogenase (quinone), mitochondrial (Plasmodium falciparum (isolate 3D7)) (UniProt Q08210); experiment: PfDHODH enzyme inhibitors, primary screen, biochemical, C-terminal His tag, absorbance 600 nm (AID 1175); details: DCIP absorbance 600 nm, higher = more signal, called active from +8 up or from −8 down;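 further: recombinant parasite enzyme with a five histidine tag at its C terminus; test concentration not given here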
# [15] = P. aeruginosa biofilm formation inhibitors, primary screen, strain PAO1, LB-PBS medium, absorbance 600 nm (AID 1176); further: test concentration not given here; details: P. aeruginosa PAO1 growth/biofilm, A600, 12 h; higher = more signal
# [16] = S. cerevisiae RM11-1a growth modifiers, primary screen, strain RM11-1a, OD600, basal, 24 h (AID 1177); details: OD600, 24 h, higher = more signal, called active from +8 up or from −8 down;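 further: cultures grown under basal conditions with no added stressor; test concentration not given here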
# [17] = E. coli acrAB mutant growth effects, primary screen, E. coli filamentation inducers, strain DRC39, OD650, 24 h (AID 1178); details: higher = more signal, called active from +8 up or from −8 down;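 further: growth measured as culture turbidity by optical density at 650 nm; test concentration not given here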
# [18] = E. coli acrAB mutant growth effects, primary screen, E. coli filamentation inducers, strain DRC39, OD650, 48 h (AID 1179);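 further: screen aims at cell division blockers that make cells filament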; details: E. coli DRC39 delta-acrAB growth, higher = more signal, called active from +8 up or from −8 down
# [19] = RPMI8226 myeloma cell viability, profiling panel, resazurin fluorescence, basal, 24 h, PK04 Diversity Set (AID 1180); details: higher = more signal;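 further: RPMI8826 multiple myeloma cell line at 5000 cells per well; test concentration not given here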
# [20] = molecular target: E3 ubiquitin-protein ligase XIAP (Homo sapiens) (UniProt P98170); experiment: XIAP binders, primary screen, biophysical, small-molecule microarray, fluorescence 635 nm (AID 1181); details: small-molecule microarray binding, higher = more signal;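 further: score merges 667 nm emission and signal to noise over triplicate slides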
# E3 ubiquitin-protein ligase XIAP (Homo sapiens), sequence (P98170 whole entry, looked up): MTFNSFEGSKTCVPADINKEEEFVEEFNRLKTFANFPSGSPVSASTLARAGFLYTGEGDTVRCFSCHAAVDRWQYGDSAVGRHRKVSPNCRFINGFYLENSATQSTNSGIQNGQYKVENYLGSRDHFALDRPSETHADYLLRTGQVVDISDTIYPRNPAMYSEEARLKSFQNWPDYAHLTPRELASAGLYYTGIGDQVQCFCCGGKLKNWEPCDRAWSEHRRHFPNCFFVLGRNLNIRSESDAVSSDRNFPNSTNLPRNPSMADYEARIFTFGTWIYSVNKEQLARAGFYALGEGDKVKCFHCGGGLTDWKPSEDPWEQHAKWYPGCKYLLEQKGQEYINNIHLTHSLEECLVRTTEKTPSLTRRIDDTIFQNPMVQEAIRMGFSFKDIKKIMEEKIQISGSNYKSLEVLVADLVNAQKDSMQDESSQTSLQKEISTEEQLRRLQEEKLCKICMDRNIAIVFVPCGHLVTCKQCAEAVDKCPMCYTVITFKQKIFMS
# Dihydroorotate dehydrogenase (quinone), mitochondrial (Plasmodium falciparum (isolate 3D7)), sequence (Q08210 whole entry, looked up): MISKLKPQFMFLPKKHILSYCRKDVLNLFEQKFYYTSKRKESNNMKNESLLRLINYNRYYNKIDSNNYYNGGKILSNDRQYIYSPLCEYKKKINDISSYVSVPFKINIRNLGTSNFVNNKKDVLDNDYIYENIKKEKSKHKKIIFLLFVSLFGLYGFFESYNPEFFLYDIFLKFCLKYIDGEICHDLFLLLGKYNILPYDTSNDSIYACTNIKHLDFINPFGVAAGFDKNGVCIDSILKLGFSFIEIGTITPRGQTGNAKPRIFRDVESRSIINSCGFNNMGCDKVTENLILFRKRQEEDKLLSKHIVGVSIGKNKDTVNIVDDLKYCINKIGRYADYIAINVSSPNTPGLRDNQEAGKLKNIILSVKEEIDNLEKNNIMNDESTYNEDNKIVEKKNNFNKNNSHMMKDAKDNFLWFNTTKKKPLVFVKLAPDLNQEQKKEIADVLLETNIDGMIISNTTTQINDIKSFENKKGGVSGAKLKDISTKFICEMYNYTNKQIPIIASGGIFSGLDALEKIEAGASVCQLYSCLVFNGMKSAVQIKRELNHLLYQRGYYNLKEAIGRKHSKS
Compound,z-score [1],z-score [2],z-score [3],z-score [4],z-score [5],z-score [6],z-score [7],z-score [8],z-score [9],z-score [10],z-score [11],z-score [12],z-score [13],composite z-score [14],z-score [15],z-score [16],z-score [17],z-score [18],z-score [19],composite z-score [20]
C=CC[C@@]1(C(=O)N2CCCCC2)N=C(c2ccc(OCCCO)cc2)O[C@@H]1c1ccccc1N=[N+]=[N-],-0.637,2.03,-0.441,-1.23,-2.71,1.02,1.21 (inactive),-0.982,-1.66,-1.5 (inactive),-0.355,-1.02 (inactive),-1.62 (inactive),0.479 (inactive),0.302 (inactive),0.597 (inactive),0.985 (inactive),-0.682 (inactive),-0.963,0.13
CO[C@H]1O[C@H](CO)[C@@H](OC(=O)Nc2ccccc2-c2ccccc2)[C@H](OC(=O)Nc2ccccc2-c2ccccc2)[C@@H]1OC(=O)Nc1ccccc1-c1ccccc1,-0.378,0.159,-0.0639,-0.857,-1.24,0.0618,1.6 (inactive),-0.194,1.33,-0.387 (inactive),-0.141,-0.652 (inactive),-0.146 (inactive),0.288 (inactive),1.31 (inactive),2.59 (inactive),0.454 (inactive),0.434 (inactive),0.203,-0.0233
C=C(CCCC)/C(=C/C[C@H](OC(C)=O)c1ccccc1OCCO)c1cnc2ccccc2c1,0.615,-0.466,0.0984,-3.37,-2.83,1.14,-1.26 (inactive),-0.247,-0.172,-0.344 (inactive),-0.671,-0.468 (inactive),-1.37 (inactive),-5.76 (inactive),0.26 (inactive),1.15 (inactive),-0.709 (inactive),-0.742 (inactive),-0.905,-0.13
NC(=O)N1C(=O)C2C(C1=O)C1C=C(CCCO)C2C(C2CC2)N1Cc1cc2c(cc1Br)OCO2 (stereo not given),-0.318,0.505,-0.0479,-2.42,-0.885,-0.258,-0.274 (inactive),0.21,-0.237,-0.604 (inactive),-0.437,-1.85 (inactive),-0.264 (inactive),-0.659 (inactive),-0.778 (inactive),-0.492 (inactive),-0.298 (inactive),-0.562 (inactive),-0.46,0.0479
COc1cc2c(cc1O)C=[N+](Cc1cc3c(cc1Br)OCO3)CC2,-0.103,0.626,-0.958,0.343,-0.109,-0.375,-0.935 (inactive),0.108,-0.374,-0.698 (inactive),-0.532,0.384 (inactive),-1.29 (inactive),0.707 (inactive),0.0898 (inactive),0.593 (inactive),-0.31 (inactive),-0.3 (inactive),-0.566,-0.252
COc1cc2c(cc1O)C(c1cccs1)N(Cc1ccc([N+](=O)[O-])o1)CC2 (stereo not given),0.383,0.0975,0.859,0.647,0.174,-0.771,0.627 (inactive),-0.185,1.09,-1.63 (inactive),-0.302,-2.05 (inactive),0.278 (inactive),-4.93 (inactive),0.723 (inactive),-1.14 (inactive),-0.107 (inactive),1.19 (inactive),-0.182,-0.102
COc1ccc([C@H]2C[C@H]3C(Br)=C[C@@]2(CO)C(=O)[C@]32CO2)cc1,-0.0583,-0.335,-0.898,-2.71,-0.106,-2.76,0.134 (inactive),-0.401,-1.09,0.417 (inactive),0.231,-4.42 (inactive),-0.445 (inactive),-0.174 (inactive),0.118 (inactive),-0.121 (inactive),-0.0919 (inactive),-0.0065 (inactive),-0.384,0.0009
COC(=O)[C@@]1(Cc2ccc(F)cc2)[C@H]2c3cc(C(=O)N(C)C)n(Cc4cc(C)n(C)n4)c3C[C@H]2CN1C(=O)c1ccccc1,-0.492,-0.202,-0.395,-0.9,-0.528,0.635,-1.01 (inactive),-0.12,0.203,-0.759 (inactive),-0.806,-0.169 (inactive),-0.943 (inactive),-0.368 (inactive),0.495 (inactive),-0.0352 (inactive),-0.431 (inactive),-0.851 (inactive),-0.856,0.473
C[N+](C)(C)CCCC[C@@H]1NC(=O)[C@H]2C[C@@H](C(=O)NCCCCCCNC(=O)CS)[C@@H](c3ccc(O)cc3)N2C1=O,-0.293,-0.267,-0.838,-0.414,0.498,-1.66,-0.564 (inactive),0.164,-0.0762,-0.657 (inactive),-0.935,0.123 (inactive),-0.476 (inactive),0.0966 (inactive),-0.0059 (inactive),-0.0807 (inactive),0.0109 (inactive),-0.643 (inactive),-0.862,-0.0272
